Values joined by “and” are separate entries in the source; they are usually repeats but may differ in a detail not shown here. Equal entries are not always repeated. Out of some 5,500 compounds screened, about 2,000 (36%) were called active. Not shown: some 18% with an inconclusive outcome. No stated cut-off is given here; in the data, active means normalized growth mostly below about 0.91 (no sharp cut-off); inconclusive means no clear call, values can overlap the other calls; inactive means mostly above about 0.92. Some of the results follow.
Experiment: chemical genetic growth profiling, strain panel (AID 1159580);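 further: tested at 20 µM; growth read once vehicle control cultures reached saturation at 30 °C; 1 = growth at the plate median or of vehicle wells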
Settings: growth OD

Measured: normalized growth

COc1cccc(OC)c1OCCNCC1COc2ccccc2O1 (centres undefined)
inactive: S. cerevisiae deletion strains, locus YAL013W, strain DEP1, stronger effect = lower value 1.02 | S. cerevisiae deletion strains, locus YAL040C, strain CLN3, stronger effect = lower value 0.995 | S. cerevisiae deletion strains, locus YBR021W, strain FUR4, stronger effect = lower value 0.991 | S. cerevisiae deletion strains, locus YBR229C, strain ROT2, stronger effect = lower value 1.01 | S. cerevisiae deletion strains, locus YCL029C, strain bik1, stronger effect = lower value 0.982 | S. cerevisiae deletion strains, locus YCL061C, strain MRC1 (second series), stronger effect = lower value 0.999 | S. cerevisiae deletion strains, locus YDL035C, strain GPR1, stronger effect = lower value 1.01 | S. cerevisiae deletion strains, locus YDL074C, strain BRE1, stronger effect = lower value 1.04 | S. cerevisiae deletion strains, locus YDL101C, strain DUN1, stronger effect = lower value 1.03 | S. cerevisiae deletion strains, locus YDL134C, strain PPH21, stronger effect = lower value 1.01 | S. cerevisiae deletion strains, locus YDL185W, strain tfp1, stronger effect = lower value 0.991 | S. cerevisiae deletion strains, locus YDL192W, strain arf1, stronger effect = lower value 0.99 | S. cerevisiae deletion strains, locus YDR101C, strain arx1, stronger effect = lower value 0.965 | S. cerevisiae deletion strains, locus YDR150W, strain NUM1, stronger effect = lower value 1.02 | S. cerevisiae deletion strains, locus YDR162C, strain NBP2, stronger effect = lower value 1.04 | S. cerevisiae deletion strains, locus YDR318W, strain mcm21, stronger effect = lower value 0.966 | S. cerevisiae deletion strains, locus YDR363W, strain ESC2, stronger effect = lower value 0.955 | S. cerevisiae deletion strains, locus YDR388W, stronger effect = lower value 0.983 | S. cerevisiae deletion strains, locus YDR502C, strain sam2, stronger effect = lower value 0.995 | S. cerevisiae deletion strains, locus YEL061C, strain CIN8, stronger effect = lower value 1.01 | S. cerevisiae deletion strains, locus YER002W, strain NOP16, stronger effect = lower value 1 | S. cerevisiae deletion strains, locus YER110C, stronger effect = lower value 0.978 | S. cerevisiae deletion strains, locus YER155C, strain BEM2, stronger effect = lower value 1.01 | S. cerevisiae deletion strains, locus YER167W, strain BCK2, stronger effect = lower value 1 | S. cerevisiae deletion strains, locus YGL078C, strain dbp3, stronger effect = lower value 0.991 | S. cerevisiae deletion strains, locus YGL086W, strain mad1, stronger effect = lower value 0.974 | S. cerevisiae deletion strains, locus YGL248W, strain PDE1, stronger effect = lower value 1.02 | S. cerevisiae deletion strains, locus YGR078C, strain PAC10, stronger effect = lower value 1.03 | S. cerevisiae deletion strains, locus YGR135W, strain pre9, stronger effect = lower value 0.975 | S. cerevisiae deletion strains, locus YGR229C, strain SMI1, stronger effect = lower value 1.01 and 0.909 | S. cerevisiae deletion strains, locus YGR252W, strain gcn5, stronger effect = lower value 0.907 | S. cerevisiae deletion strains, locus YHR030C, strain SLT2, stronger effect = lower value 1.01 | S. cerevisiae deletion strains, locus YHR079C, strain IRE1 (second series), stronger effect = lower value 0.978 | S. cerevisiae deletion strains, locus YHR094C, strain hxt1, stronger effect = lower value 0.992 | S. cerevisiae deletion strains, locus YHR129C, strain ARP1, stronger effect = lower value 1.01 | S. cerevisiae deletion strains, locus YHR200W, strain rpn10, stronger effect = lower value 0.977 | S. cerevisiae deletion strains, locus YIL066C, strain RNR3, stronger effect = lower value 1.01 | S. cerevisiae deletion strains, locus YIL073C, strain SPO22, stronger effect = lower value 0.999 | S. cerevisiae deletion strains, locus YIL125W, strain kgd1, stronger effect = lower value 0.97 | S. cerevisiae deletion strains, locus YIR030C, strain dcg1, stronger effect = lower value 0.986 | S. cerevisiae deletion strains, locus YJL095W, strain BCK1, stronger effect = lower value 0.992 | S. cerevisiae deletion strains, locus YJL134W, strain LCB3, stronger effect = lower value 1.01 | S. cerevisiae deletion strains, locus YJL168C, strain set2, stronger effect = lower value 0.98 | S. cerevisiae deletion strains, locus YJL187C, strain SWE1 (second series), stronger effect = lower value 1.02 | S. cerevisiae deletion strains, locus YJR043C, strain POL32, stronger effect = lower value 1.01 | S. cerevisiae deletion strains, locus YJR075W, strain HOC1, stronger effect = lower value 1.01 and 0.99 | S. cerevisiae deletion strains, locus YKL009W, strain mrt4, stronger effect = lower value 1 | S. cerevisiae deletion strains, locus YKL068W, stronger effect = lower value 0.995 | S. cerevisiae deletion strains, locus YKL085W, strain MDH1 (second series), stronger effect = lower value 1.03 | S. cerevisiae deletion strains, locus YKL085W, strain MDH1, stronger effect = lower value 1.03 | S. cerevisiae deletion strains, locus YKL190W, strain CNB1, stronger effect = lower value 1.01 | S. cerevisiae deletion strains, locus YKR001C, strain vps1, stronger effect = lower value 0.999 | S. cerevisiae deletion strains, locus YLR039C, strain RIC1, stronger effect = lower value 1.11 | S. cerevisiae deletion strains, locus YLR058C, strain SHM2, stronger effect = lower value 1.02 | S. cerevisiae deletion strains, locus YLR102C, strain apc9, stronger effect = lower value 0.983 | S. cerevisiae deletion strains, locus YLR262C, strain YPT6, stronger effect = lower value 1.16 | S. cerevisiae deletion strains, locus YLR268W, strain sec22, stronger effect = lower value 0.98 | S. cerevisiae deletion strains, locus YLR330W, strain CHS5, stronger effect = lower value 1.01 | S. cerevisiae deletion strains, locus YLR342W, strain FKS1 (second series), stronger effect = lower value 0.965 | S. cerevisiae deletion strains, locus YLR371W, strain rom2, stronger effect = lower value 0.982 | S. cerevisiae deletion strains, locus YLR418C, strain cdc73, stronger effect = lower value 0.983 | S. cerevisiae deletion strains, locus YML016C, strain PPZ1, stronger effect = lower value 1.01 | S. cerevisiae deletion strains, locus YML032C, strain rad52, stronger effect = lower value 0.96 | S. cerevisiae deletion strains, locus YML124C, strain tub3, stronger effect = lower value 0.989 | S. cerevisiae deletion strains, locus YMR078C, strain ctf18, stronger effect = lower value 0.985 | S. cerevisiae deletion strains, locus YMR223W, strain ubp8, stronger effect = lower value 0.963 | S. cerevisiae deletion strains, locus YMR263W, strain SAP30, stronger effect = lower value 1.02 and 0.998 | S. cerevisiae deletion strains, locus YMR307W, strain GAS1, stronger effect = lower value 1.08 and 0.993 | S. cerevisiae deletion strains, locus YNL067W, strain RPL9B, stronger effect = lower value 1.02 | S. cerevisiae deletion strains, locus YNL128W, strain TEP1, stronger effect = lower value 1.02 and 1.01 | S. cerevisiae deletion strains, locus YNL153C, strain GIM3, stronger effect = lower value 1.03 | S. cerevisiae deletion strains, locus YNL175C, strain NOP13, stronger effect = lower value 1.02 | S. cerevisiae deletion strains, locus YNL197C, strain WHI3, stronger effect = lower value 1.04 | S. cerevisiae deletion strains, locus YNL224C, strain SQS1, stronger effect = lower value 0.999 | S. cerevisiae deletion strains, locus YNL233W, strain BNI4, stronger effect = lower value 1.02 | S. cerevisiae deletion strains, locus YNL250W, strain rad50, stronger effect = lower value 1.01 | S. cerevisiae deletion strains, locus YNL271C, strain bni1, stronger effect = lower value 0.983 | S. cerevisiae deletion strains, locus YNL298W, strain CLA4, stronger effect = lower value 0.977 | S. cerevisiae deletion strains, locus YNL307C, strain MCK1, stronger effect = lower value 0.975 | S. cerevisiae deletion strains, locus YNL322C, strain KRE1, stronger effect = lower value 1.02 and 0.982 | S. cerevisiae deletion strains, locus YNR052C, strain pop2, stronger effect = lower value 0.966 | S. cerevisiae deletion strains, locus YOL006C, strain TOP1, stronger effect = lower value 1.03 | S. cerevisiae deletion strains, locus YOL012C, strain htz1 1.66 | S. cerevisiae deletion strains, locus YOL147C, strain pex11, stronger effect = lower value 0.991 | S. cerevisiae deletion strains, locus YOR061W, strain CKA2, stronger effect = lower value 1.02 | S. cerevisiae deletion strains, locus YOR069W, strain VPS5, stronger effect = lower value 1.01 | S. cerevisiae deletion strains, locus YOR083W, strain WHI5 (second series), stronger effect = lower value 1.02 | S. cerevisiae deletion strains, locus YOR136W, strain idh2, stronger effect = lower value 0.992 | S. cerevisiae deletion strains, locus YOR144C, strain elg1, stronger effect = lower value 0.994 | S. cerevisiae deletion strains, locus YOR184W, strain ser1, stronger effect = lower value 0.954 | S. cerevisiae deletion strains, locus YOR316C, strain cot1, stronger effect = lower value 0.988 | S. cerevisiae deletion strains, locus YPL055C, strain LGE1, stronger effect = lower value 1.07 and 0.961 | S. cerevisiae deletion strains, locus YPL241C, strain CIN2, stronger effect = lower value 1.01 | S. cerevisiae deletion strains, locus YPR119W, strain clb2, stronger effect = lower value 0.983 | S. cerevisiae deletion strains, locus YPR141C, strain kar3, stronger effect = lower value 0.987 | S. cerevisiae deletion strains, locus YPR163C, strain tif3, stronger effect = lower value 0.985 | S. cerevisiae deletion strains, locus YPR167C, strain met16, stronger effect = lower value 0.986 | S. cerevisiae deletion strains, strain wtn01, stronger effect = lower value 0.988 | S. cerevisiae strains, strain wild type, stronger effect = lower value 1.01

Reference: PubChem BioAssay AID1159580 (chemical genetic matrix, 2015)
